{"source": "PubChem BioAssay (NCATS)", "note": "“And” between values parts separate entries of the source, which are not always exact repeats. Identical values can stand only once. Inconclusive results are not listed. A call without a number means that no potency is given here. The source made the active and inactive calls. Calls come from the whole dose curve; as a rule, active = well fitted curve in the direction sought with a large enough effect; inconclusive = small, poorly fitted or top-dose-only effect, or another doubt; inactive = no such curve, though single readings can be large; an effect the other way counts as inactive or inconclusive. Potency is the fitted concentration of half-maximal effect."}
{"system": "not listed separately", "assay": "qHTS for Inhibitors of the Aldehyde Dehydrogenase Family (ALDH1A2, ALDH1A3, ALDH2, ALDH3A1) (AID 2061307); note: nearly all actives have a fitted effect of over 50% in size; for potency: test system not described further here", "details": "ALDH inhibition qHTS; series mostly up to 50.3 µM"}
{"smiles": "COc1ccc(/C=C/c2onc(C)c2S(=O)(=O)N2CCC(C(=O)N3CCc4ccccc4C3)CC2)cc1", "Potency": "inactive"}
{"smiles": "c1cc2c(cc1CNc1ccc(N3CCCCC3)cc1)OCO2", "Potency": "12.7 µM (active)"}
{"smiles": "CC(=O)c1cccc(Nc2cc(C)nc3nc(-c4ccccc4C)nn23)c1", "Potency": "inactive"}
{"smiles": "NC(=O)C1CCN(c2ncc(-c3ccc4c(c3)OC(F)(F)O4)s2)CC1", "Potency": "10.1 µM (active)"}
{"smiles": "CCOc1ccc2[nH]c(=O)c(CN(Cc3nnnn3Cc3ccco3)C3CCCCC3)cc2c1", "Potency": "0.896 µM (active)"}
{"smiles": "O=C(O)c1ccc(-c2noc(-c3cccc(F)c3)n2)cc1", "Potency": "1.52 µM (active)"}
{"smiles": "COc1cccc(-c2nc(-c3ccc(C(=O)O)cc3)no2)c1", "Potency": "1.2 µM (active)"}
{"smiles": "CCOC(=O)C1CCN(C(=O)C(C)(C)NC(=O)Nc2ccc(N)cc2)CC1", "Potency": "inactive"}
{"smiles": "COc1cccc(C2c3c(ncn(-c4ccccc4-c4ccccc4)c3=N)Oc3ccc4ccccc4c32)c1", "note": "(configuration not stated)", "Potency": "8.91 µM (active)"}
{"smiles": "Cc1ccccc1Cn1cnc2cc(-c3cccc(NC(=O)Cc4ccccc4)n3)ccc21", "note": "(tested in a mixture with another compound)", "Potency": "inactive"}
{"smiles": "CC(=O)NC(C)c1cc(F)c2cccnc2c1O", "note": "(configuration not stated)", "Potency": "2.52 µM (active)"}
{"smiles": "O=C(NCc1ccccn1)c1ccc2nnc(-c3ccc(OC(F)(F)F)cc3)n2c1", "Potency": "inactive"}
{"smiles": "Cc1cnc(-c2ccccc2CO)nc1NCC1CCN(c2cccnc2)CC1", "Potency": "inactive"}
{"smiles": "Cc1ccccc1Nc1nc(C#N)nc(NC2CCCC2)n1", "Potency": "10.1 µM (active)"}
{"smiles": "Cc1ccc(S(=O)(=O)Nc2cc(F)ccc2C(=O)Nc2nc(-c3ccccc3)cs2)cc1", "Potency": "0.224 µM (active)"}
{"smiles": "COc1ccc(-c2nnc(SCC(=O)Nc3ccc(C(C)=O)cc3)o2)cc1", "Potency": "inactive"}
{"smiles": "COc1ccc(-n2ncc3c2CCCC3NC(=O)c2ccc(F)c(F)c2)cc1", "note": "(configuration not stated)", "Potency": "inactive"}
{"smiles": "CC(=O)Nc1sc2c(c1-c1nc3ccccc3o1)CCN(C(C)C)C2", "Potency": "7.08 µM (active)"}
{"smiles": "Cc1ccc(CNc2ccc(N3CCCCC3)cc2)cc1", "Potency": "11.3 µM (active)"}
{"smiles": "Cc1ccc(CNc2ccc(N3CCN(C)CC3=O)cc2)cc1", "Potency": "inactive"}
{"smiles": "Cc1ccsc1CN(C)c1ncnc2ccc(-c3ccoc3)cc12", "Potency": "inactive"}
{"smiles": "Cc1ccc2nc3sc(C(=O)NCCCN(C)C)cc3cc2c1", "Potency": "12.1 µM (active)"}
{"smiles": "CC1(C)CC[C@]2(C(=O)O)CC[C@]3(C)C(=CCC4[C@@]5(C)C[C@@H](O)[C@H](O)[C@@](C)(CO)C5CC[C@]43C)[C@@H]2[C@@H]1O", "note": "(some centres not stated)", "Potency": "inactive"}
{"smiles": "Cc1ccc(CNc2ncnc3ccc(-c4ccoc4)cc23)o1", "Potency": "inactive"}
{"smiles": "O=C(O)c1ccc(-c2noc(-c3ccccc3F)n2)cc1", "Potency": "3.98 µM (active) and 1.2 µM (active)"}
{"smiles": "COc1ccc(-n2c(C)c(C(C)=O)c3ccccc32)cc1", "Potency": "0.4 µM (active)"}
{"smiles": "Cc1ccc(N(C)S(=O)(=O)c2ccc(-c3cnc(C4CC4)o3)cc2)cc1", "Potency": "inactive"}
{"smiles": "COc1ccc2c(c1)CCNC2Cc1ccc(OC)c(O)c1", "note": "(configuration not stated)", "Potency": "inactive"}
{"smiles": "Cc1c(P(=S)(c2ccccc2)c2ccccc2)[n+]2ccccc2n1C/C=C/c1ccc(Br)cc1", "Potency": "inactive"}
{"smiles": "COc1ccc2nc(-c3ccc(F)cc3)sc2c1", "Potency": "5.38 µM (active)"}
{"smiles": "O=C(Nc1ccc(C(=O)N2CCCC2)cc1)c1ccccc1F", "Potency": "10.7 µM (active)"}
{"smiles": "O=C(NCc1ccccc1)C1CCN(c2nc(-c3ccc(Br)cc3)cs2)CC1", "Potency": "7.08 µM (active)"}
{"smiles": "CC(=O)c1ccc(NC(=O)c2cnn(-c3cccc(F)c3)c2-n2cccc2)cc1", "Potency": "inactive"}
{"smiles": "N#Cc1cccc(C#N)c1-c1nc2c3ccccc3c3cc(Cl)ccc3c2[nH]1", "Potency": "inactive"}
{"smiles": "Oc1ccc(COc2cccc3ccccc23)c2cccnc12", "Potency": "inactive"}
{"smiles": "Cc1cn(-c2cc(NC(=O)c3ccc(C)c(N)c3)cc(C(F)(F)F)c2)cn1", "Potency": "inactive"}
{"smiles": "NCC(CNc1nc(Nc2cccc(NC(=O)N3CCCC3)c2)ncc1I)C(=O)c1cccs1", "note": "(configuration not stated)", "Potency": "inactive"}
{"smiles": "Oc1ccccc1C1Nc2cccc3cccc(c23)N1", "Potency": "inactive"}
{"smiles": "CCOC(=O)C1CCN(c2ncc(-c3ccc4c(c3)OCCCO4)s2)CC1", "Potency": "5.65 µM (active)"}
{"smiles": "c1cc2c(cc1CNc1ccc(N3CCOCC3)cc1)OCO2", "Potency": "11.3 µM (active)"}
{"molecular_target": "Aldehyde dehydrogenase, mitochondrial (Homo sapiens) (UniProt P05091)", "assay": "qHTS for Inhibitors of the Aldehyde Dehydrogenase Family (ALDH2) Primary screen (AID 2061308); note: nearly all actives have a fitted effect of over 55% in size", "details": "ALDH2 enzyme inhibition qHTS, 1536-well; series mostly up to 56 µM"}
{"smiles": "c1cc2c(cc1CNc1ccc(N3CCCCC3)cc1)OCO2", "Potency": "inactive"}
{"smiles": "NC(=O)C1CCN(c2ncc(-c3ccc4c(c3)OC(F)(F)O4)s2)CC1", "Potency": "inactive"}
{"smiles": "O=C(O)c1ccc(-c2noc(-c3cccc(F)c3)n2)cc1", "Potency": "inactive"}
{"smiles": "COc1cccc(-c2nc(-c3ccc(C(=O)O)cc3)no2)c1", "Potency": "inactive"}
{"smiles": "CCOC(=O)C1CCN(C(=O)C(C)(C)NC(=O)Nc2ccc(N)cc2)CC1", "Potency": "inactive"}
{"smiles": "COc1cccc(C2c3c(ncn(-c4ccccc4-c4ccccc4)c3=N)Oc3ccc4ccccc4c32)c1", "note": "(configuration not stated)", "Potency": "inactive"}
{"smiles": "CC(=O)NC(C)c1cc(F)c2cccnc2c1O", "note": "(configuration not stated)", "Potency": "inactive"}
{"smiles": "Cc1cnc(-c2ccccc2CO)nc1NCC1CCN(c2cccnc2)CC1", "Potency": "inactive"}
{"smiles": "Cc1ccccc1Nc1nc(C#N)nc(NC2CCCC2)n1", "Potency": "inactive"}
{"smiles": "Cc1ccc(S(=O)(=O)Nc2cc(F)ccc2C(=O)Nc2nc(-c3ccccc3)cs2)cc1", "Potency": "inactive"}
{"smiles": "CC(=O)Nc1sc2c(c1-c1nc3ccccc3o1)CCN(C(C)C)C2", "Potency": "inactive"}
{"smiles": "Cc1ccc(CNc2ccc(N3CCCCC3)cc2)cc1", "Potency": "inactive"}
{"smiles": "Cc1ccc(CNc2ccc(N3CCN(C)CC3=O)cc2)cc1", "Potency": "inactive"}
{"smiles": "Cc1ccsc1CN(C)c1ncnc2ccc(-c3ccoc3)cc12", "Potency": "inactive"}
{"smiles": "Cc1ccc2nc3sc(C(=O)NCCCN(C)C)cc3cc2c1", "Potency": "inactive"}
{"smiles": "CC1(C)CC[C@]2(C(=O)O)CC[C@]3(C)C(=CCC4[C@@]5(C)C[C@@H](O)[C@H](O)[C@@](C)(CO)C5CC[C@]43C)[C@@H]2[C@@H]1O", "note": "(some centres not stated)", "Potency": "inactive"}
{"smiles": "Cc1ccc(CNc2ncnc3ccc(-c4ccoc4)cc23)o1", "Potency": "inactive"}
{"smiles": "O=C(O)c1ccc(-c2noc(-c3ccccc3F)n2)cc1", "Potency": "inactive"}
{"smiles": "COc1ccc(-n2c(C)c(C(C)=O)c3ccccc32)cc1", "Potency": "inactive"}
{"smiles": "COc1ccc2nc(-c3ccc(F)cc3)sc2c1", "Potency": "inactive"}
{"smiles": "O=C(NCc1ccccc1)C1CCN(c2nc(-c3ccc(Br)cc3)cs2)CC1", "Potency": "inactive"}
{"smiles": "N#Cc1cccc(C#N)c1-c1nc2c3ccccc3c3cc(Cl)ccc3c2[nH]1", "Potency": "inactive"}
{"smiles": "Oc1ccc(COc2cccc3ccccc23)c2cccnc12", "Potency": "inactive"}
{"smiles": "NCC(CNc1nc(Nc2cccc(NC(=O)N3CCCC3)c2)ncc1I)C(=O)c1cccs1", "note": "(configuration not stated)", "Potency": "20 µM (active)"}
{"smiles": "Oc1ccccc1C1Nc2cccc3cccc(c23)N1", "Potency": "inactive"}
{"smiles": "CCOC(=O)C1CCN(c2ncc(-c3ccc4c(c3)OCCCO4)s2)CC1", "Potency": "inactive"}
{"smiles": "c1cc2c(cc1CNc1ccc(N3CCOCC3)cc1)OCO2", "Potency": "inactive"}
